{"source": "PubChem BioAssay (NCATS)", "note": "Inconclusive results are not listed. A number with no mark means an inactive call. The call rests on the fitted dose curve; in most records, active means well fitted cell-killing curve with a large enough effect; inconclusive means small, poorly fitted or top-dose-only effect; inactive means no such curve, though single readings can be large or run the other way. Where a SMILES comes first, the peptide text is derived from it. [ ]: non-standard residue; d: D form. pGlu = O=C1CC[C@@H](C(=O)O)N1", "data": [{"assay": "qHTS of pediatric cancer cell lines to identify multiple opportunities for drug repurposing: Primary screen for Rh41 cells (AID 1347108);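 further: luminescence drop marks cytotoxic hits; nearly all actives have a fitted effect of over 70% in size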", "details": "Rh41 rhabdomyosarcoma viability, CellTiter-Glo luminescence, 48 h; series mostly up to 46 µM; activity change, negative = cytotoxic: at the top concentration", "description": "Drug repurposing or repositioning has been offered as a strategy for drug development in oncology programs. This approach has special potential for childhood cancers and other rare or orphan diseases, where the expected return on new drug development has been a disincentive to pharmaceuticals. […] In this project we exploit the poly-pharmacology of drugs to discover new indications via phenotypic screening of a panel of 19 well-characterized cell lines derived from solid tumors seen in children and adolescents. The goal is to identify approved drugs with previously unrecognized anticancer properties that has the potential to reveal new mechanisms and biological processes involved in carcinogenesis or drug resistance. We employed a titration-based paradigm (quantitative high-throughput screening or qHTS), where all compounds were tested at multiple concentrations for their effect on cell viability. Concentration-response curves (CRCs) were derived directly from the primary screen, and both potency and efficacy values were used to identify compounds with robust bioactivity profiles. We screened the NIH Chemical Genomics Center (NCGC) Pharmaceutical Collection (NPC) and Mechanism Interrogation Plate (MIPE) small molecule collections of approved and investigational compounds against these cell lines; and measured metabolically active cells after 48 hours of compound treatment as a proxy for cell viability. […] Assay Submitter: Nathalia J. Martinez, National Center for Advancing Translational Sciences, National Institutes of Health, Rockville, MD, USA; email: natalia.martinez@nih.gov Shen, M et al. Quantitative high-throughput phenotypic screening of pediatric cancer cell lines identifies multiple opportunities for drug repurposing. Oncotarget 2017 Dec 19;9(4):4758-4772. PMID 29435139.\nThe cells were obtained from University of North Carolina (UNC), Pediatric Preclinical Testing Program (PPT), and Coriell Institute (CI). qHTS cell viability assay: Cells were assayed in growth media at a density of 500-1,000 cells/well. Five microliters of cells were dispensed into 1,536-well, white, solid-bottom, TC-treated plates (Greiner Bio One) using a multidrop dispenser and incubated at 37 degrees C, 5% CO2, under a humidified atmosphere for 5 hours. Twenty-three nanoliters of compounds and controls (neutral control DMSO or positive control bortezomib at final concentration of 2.3 µM) were subsequently transferred by Kalypsys pintool. For primary screens, the MIPE collection was tested at 11-point dilutions (final concentrations range from 0.78 nM to 46 µM) and the NPC collection at 8-point dilutions (final concentrations range from 0.59 nM to 46 µM). Compounds tested in follow-up screens were assayed at 11-point dilutions. Cells were incubated for 48 hours, followed by addition of 3 µL of CellTiter-Glo (Promega). After a 15 min incubation at room temperature, samples were analyzed for luminescence intensity using a ViewLux High-throughput CCD imager equipped with clear filters.", "values": [{"compound": "CC1CCCCN1CCCOC(=O)c1ccc(OC2CCCCC2)cc1", "note": "(stereo not given)", "activity change, negative = cytotoxic": "14.4%"}, {"compound": "CN(C)CCN(Cc1ccsc1)c1ccccn1", "activity change, negative = cytotoxic": "19.8%"}, {"compound": "Nc1ncnc2nc[nH]c12", "activity change, negative = cytotoxic": "40.6%"}, {"compound": "Nc1ccc(C(=O)OCC(O)CO)cc1", "note": "(stereo not given)", "activity change, negative = cytotoxic": "22.7%"}, {"compound": "CCOC(=O)N1CCC(n2c(=O)[nH]c3cc(Cl)ccc32)CC1", "activity change, negative = cytotoxic": "11.2%"}, {"compound": "Cc1c(C)c2c(c(C)c1OC(=O)CCC(=O)OCCO)CC[C@@](C)(CCC[C@H](C)CCC[C@H](C)CCCC(C)C)O2", "activity change, negative = cytotoxic": "3.84%"}, {"compound": "C/C(=N/NC(=O)c1ccncc1)C(=O)O", "activity change, negative = cytotoxic": "18.5%"}, {"compound": "O=C(Oc1ccccc1)c1cccc(C(=O)Oc2ccccc2)c1", "activity change, negative = cytotoxic": "26.6% [at 92.7 µM]"}, {"compound": "CCOC(=O)NNc1ccc(N(CC)CC(C)O)nn1", "note": "(stereo not given)", "activity change, negative = cytotoxic": "-1.85%"}, {"compound": "OCCOCCN1CCN(C(c2ccccc2)c2ccc(Cl)cc2)CC1", "note": "(stereo not given)", "activity change, negative = cytotoxic": "16.9%"}, {"compound": "COc1ccc2c(c1)CCCC2=O", "activity change, negative = cytotoxic": "25.3%"}, {"compound": "CO[C@]1(NC(=O)CSC(F)F)C(=O)N2C(C(=O)O)=C(CSc3nnnn3CCO)CO[C@H]21", "activity change, negative = cytotoxic": "10.1%"}, {"compound": "CC(CC(C#N)(c1ccccc1)C(C)C)N(C)C", "note": "(stereo not given)", "activity change, negative = cytotoxic": "6.8%"}, {"compound": "CCCCOC(=O)CCCCCCCCC(=O)OCCCC", "activity change, negative = cytotoxic": "8.62%"}, {"compound": "COC(=O)/C=C\\C(=O)OC", "activity change, negative = cytotoxic": "31%"}, {"compound": "Cc1ccccc1N1CCN(CCc2nnc3n2CCCC3)CC1", "activity change, negative = cytotoxic": "25.3%"}, {"compound": "COC(=O)c1c(Cl)c(Cl)c(C(=O)OC)c(Cl)c1Cl", "activity change, negative = cytotoxic": "34% [at 92.7 µM]"}, {"compound": "CCNC(=O)[C@@H]1CCCN1C(=O)[C@H](CCCN=C(N)N)NC(=O)[C@H](CC(C)C)NC(=O)CNC(=O)[C@H](Cc1ccc(O)cc1)NC(=O)[C@H](CO)NC(=O)[C@H](Cc1c[nH]c2ccccc12)NC(=O)[C@H](Cc1cnc[nH]1)NC(=O)[C@@H]1CCC(=O)N1", "note": "([pGlu]HWSYGLRP-NHEt)", "activity change, negative = cytotoxic": "16.8%"}, {"compound": "CC(C)(C)C(O)/C=C/c1ccc2c(c1)OCO2", "note": "(stereo not given)", "activity change, negative = cytotoxic": "21.8%"}, {"compound": "O=C(O)/C=C(\\CC(=O)O)C(=O)O", "activity change, negative = cytotoxic": "31.5%"}, {"compound": "c1ccc2c(c1)CCc1ccccc1N2", "activity change, negative = cytotoxic": "21.2%"}, {"compound": "CC(=O)CC/C=C(\\C)CC/C=C(\\C)CC/C=C(\\C)CCC=C(C)C", "activity change, negative = cytotoxic": "18%"}, {"compound": "O=C1NC(c2ccccc2)(c2ccccc2)C(=O)N1COP(=O)(O)O", "activity change, negative = cytotoxic": "36.1%"}, {"compound": "Cc1ccc(Cl)c(OCC(O)CNC(C)(C)C)c1", "note": "(stereo not given)", "activity change, negative = cytotoxic": "14.3%"}, {"compound": "CCCC(=O)O[C@]1(C(=O)COC(=O)CC)CC[C@H]2[C@@H]3CCC4=CC(=O)CC[C@]4(C)[C@H]3[C@@H](O)C[C@@]21C", "activity change, negative = cytotoxic": "41.6% [at 16.1 µM]"}, {"compound": "O=C(O)Cc1ccccc1Oc1ccc(Cl)cc1Cl", "activity change, negative = cytotoxic": "24.8%"}, {"compound": "Cc1ccc(C(=O)Oc2ccc(C(O)CNC(C)(C)C)cc2OC(=O)c2ccc(C)cc2)cc1", "note": "(stereo not given)", "activity change, negative = cytotoxic": "-9.28%"}, {"compound": "CCOc1ccccc1OCC1CNCCO1", "note": "(stereo not given)", "activity change, negative = cytotoxic": "11.2%"}, {"compound": "COc1ccccc1N1CCN(CC(O)COc2cc(OC)c(OC)c(OC)c2)CC1", "note": "(stereo not given)", "activity change, negative = cytotoxic": "25.1%"}, {"compound": "CC(=O)OC/C=C(C)/C=C/C=C(C)/C=C/C1=C(C)CCCC1(C)C", "activity change, negative = cytotoxic": "24.9%"}, {"compound": "N#CSCC(=O)O", "activity change, negative = cytotoxic": "20.3%"}, {"compound": "C[N+](C)(CCOc1ccccc1)Cc1cccs1", "activity change, negative = cytotoxic": "-6.49%"}, {"compound": "CC(=O)O[C@H]1CC[C@@]2(C)C(=CC[C@@H]3[C@@H]2CC[C@]2(C)C(C(C)=O)=CC[C@@H]32)C1", "activity change, negative = cytotoxic": "19.8%"}, {"compound": "CCCc1c2oc(C(=O)O)cc(=O)c2cc2c(=O)cc(C(=O)O)n(CC)c12", "activity change, negative = cytotoxic": "8.09%"}, {"compound": "COC(=O)C1=C(C)NC(C)=C(C(=O)OCCc2ccc(N3CCN(C(c4ccccc4)c4ccccc4)CC3)cc2)C1c1cccc([N+](=O)[O-])c1", "note": "(stereo not given)", "activity change, negative = cytotoxic": "21%"}, {"compound": "O=C(O)CCC(=O)OC[C@@H](NC(=O)C(Cl)Cl)[C@H](O)c1ccc([N+](=O)[O-])cc1", "activity change, negative = cytotoxic": "22%"}, {"compound": "COC(=O)c1cc(Cl)ccc1OC", "activity change, negative = cytotoxic": "13.3%"}, {"compound": "CC1c2ccccc2CN1NC(=O)c1ccc(Cl)c(S(N)(=O)=O)c1", "note": "(stereo not given)", "activity change, negative = cytotoxic": "10.3%"}, {"compound": "C[N+]1(C)CCC(OC(=O)C(O)(c2ccccc2)C2CCCC2)C1", "note": "(stereo not given)", "activity change, negative = cytotoxic": "24.5%"}, {"compound": "CC(CC1c2ccccc2CCc2ccccc21)CN(C)C", "note": "(stereo not given)", "activity change, negative = cytotoxic": "14.4%"}]}]}
